RGS4 inhibitor: inhibitors of human regulator of G protein signaling 4. P49798. Transcreener GDP fluorescence polarization, RGS4-accelerated GTP hydrolysis. Potency, µM (titrated, usually from 114 µM), most hits filed as inhibitors. 390,000 tested, 0.039% active. AID 504845; further: nearly all actives have a fitted effect of over 75% in size
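MLSMR compounds (23 nl, pin-transferred) preincubated 10 min at room temperature with a 500nM (2x) first reagent, then RGS4 at 900nM (2x) plus Transcreener GDP mix added; fluorescence polarization (620/688 nm) read before and after 90 min at 30 °C.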
DRD3 antagonist: D3 dopamine receptor (human) antagonism; P35462; D3R cells, DiscoveRx beta-arrestin luminescence, antagonist mode; active compounds read low; max response, negative = inhibition, %; 360,000 tested, 2.5% active; AID 652054; in the data active means max response below about -50%; inconclusive means no clear call, values can overlap the other calls
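Cells expressing the human receptor were seeded at 1500 cells/well, incubated overnight at 37 degrees C in 5% CO2, then exposed to library compounds with dopamine controls for 90 minutes at 37 degrees C before luminescent detection.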
D3 ag: agonists of human D3 dopamine receptor; AID 652048; max activation, %; D3R DiscoveRx beta-arrestin cells, luminescence, 90 min; 410,000 tested, 0.58% active; P35462; in the data active means max activation above about 30%
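Cells at 1500/well, incubated overnight, then treated with pinned compounds (dopamine as control) for 90 min at 37 degrees C. DiscoveRx reagent added for 30 - 60 minutes at room temperature; luminescence read.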
B2AR arrestin: beta2AR (human) beta-arrestin recruitment activity | P07550 | beta-arrestin recruitment to beta2AR, cell-based reporter | Potency, µM (titrated, usually from 46.1 µM), actives largely listed as activators | 330,000 tested, 0.02% active | AID 492947; further: nearly all actives have a fitted effect of over 65% in size
PTHR1 agonist: activates the human parathyroid hormone receptor PTHR1. HEK293 GP2 PTHR1 cells, GloSensor cAMP luminescence, 1 h. Potency, µM (titrated, usually from 115 µM), actives largely listed as activators. 410,000 tested, 0.075% active. AID 743266; further: nearly all actives have a fitted effect of over 55% in size
Target sequence (Q03431 whole entry, looked up): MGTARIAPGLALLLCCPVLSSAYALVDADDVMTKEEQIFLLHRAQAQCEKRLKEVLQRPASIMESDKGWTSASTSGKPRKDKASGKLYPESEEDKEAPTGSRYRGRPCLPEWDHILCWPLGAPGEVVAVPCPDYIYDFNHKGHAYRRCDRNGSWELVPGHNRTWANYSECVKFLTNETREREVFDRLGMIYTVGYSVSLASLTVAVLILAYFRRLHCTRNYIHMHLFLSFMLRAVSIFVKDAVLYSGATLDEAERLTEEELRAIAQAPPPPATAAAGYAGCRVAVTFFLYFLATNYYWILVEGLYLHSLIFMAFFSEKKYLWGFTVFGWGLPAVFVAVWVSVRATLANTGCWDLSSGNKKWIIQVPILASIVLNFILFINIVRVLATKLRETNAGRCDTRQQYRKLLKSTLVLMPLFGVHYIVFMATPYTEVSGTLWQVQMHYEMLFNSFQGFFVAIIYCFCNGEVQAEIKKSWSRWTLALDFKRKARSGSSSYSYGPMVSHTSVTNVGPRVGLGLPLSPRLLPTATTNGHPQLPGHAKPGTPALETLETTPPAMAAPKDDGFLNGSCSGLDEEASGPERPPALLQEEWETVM
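HEK-293-derived GP2 cells expressing PTHR1 and a GloSensor cAMP reporter, 3,000/well, plated overnight, given luciferin plus IBMX (each 0.5 mM as added) for 1 h at 37 °C, then compound for 1 h at 37 °C. Luminescence was read after 15 min at room temperature.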
BRCA1 expr act: BRCA1 expression activation; MCF7-BRCA1-FFLuc reporter, luminescence, 48 h; response scale: scaled: vehicle 0%, 10 µM genistein 100%; Potency, µM (highest dose often 46.1 µM), usual class: activators; 380,000 tested, 1.1% active; AID 624202; further: nearly all actives have a fitted effect of over 80% in size
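Luminescence from a BRCA1-driven firefly luciferase in MCF7 cells was read after 48 h compound exposure at 37 C. Data normalized against DMSO and a 10microM genistein activation control, then curve-fitted across the titration.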
Numbers stand for hits; i = inactive; ? = inconclusive; nt = not tested or not shown. Compounds with a hit are over-represented: about 3.7% of the library has one in this group of screens. Unless noted, the call rests on the fitted dose curve; in most records, active means well fitted curve in the direction sought with a large enough effect; inconclusive means small, poorly fitted or top-dose-only effect, or another doubt; inactive means no such curve, though single readings can be large; an effect the other way counts as inactive or inconclusive.

SMILES	RGS4 inhibitor	DRD3 antagonist	D3 ag	B2AR arrestin	PTHR1 agonist	BRCA1 expr act
CC(=O)NC(c1ccccc1)c1cc([N+](=O)[O-])c2cccnc2c1O (stereo not drawn)	i	?	i	i	i	i
CCc1ccc(CN2CCN(c3ncccn3)CC2)cc1	i	?	60.6	i	i	i
CCCc1ccc(OCC(O)CN2CCN(c3ccccn3)CC2)cc1 (stereo not drawn)	i	i	62.4	i	i	i
COc1ccc(OC)c(CN2CCN(CCCc3ccccc3)C(CCO)C2)c1 (stereo not drawn)	i	-87	i	i	i	i
Cc1ccc(NC(=O)c2ccc3nsnc3c2)c(Cl)c1	i	i	i	i	i	1µM
Cc1ccc(/C(O)=C/C(=O)C(=O)NNC(=O)C(O)(c2ccccc2)c2ccccc2)cc1	i	-87.6	i	i	i	i
Cc1ccc(Cc2nc(-c3ccccn3)no2)cc1	i	i	i	i	i	2.2µM
CC(=O)Nc1nc(COc2ccccc2)cs1	i	i	i	i	i	10µM
Cc1ccc(OCc2n[nH]c(=S)n2-c2ccc(Cl)cc2)cc1	i	i	i	i	i	i
COc1cccc2c1O/C(=N\O)C(C(=O)Nc1ccc(C)cc1)C2 (stereo not drawn)	i	i	i	i	i	i
CCOCCc1nn2c(=O)cc(COC(=O)COc3ccc(C)c(C)c3)nc2s1	i	nt	i	nt	i	nt
Cc1ccc(S(=O)(=O)CCC(=O)c2ccc(O)cc2O)cc1	?	-59.1	i	i	i	i
CCCN1CCc2c(sc(NC(=S)NC(=O)c3ccccc3)c2C#N)C1	?	i	37.8	i	i	i
Cc1cccc(NC(=S)NC2CC3CCCC(C2)N3Cc2ccccc2)c1C (stereo not drawn)	i	-100.3	i	i	i	i
CC1=C(CC(=O)O)c2cc(F)ccc2C1=Cc1ccc(S(C)(=O)=O)cc1	i	i	i	i	i	i
CCN(CC)S(=O)(=O)c1cc([N+](=O)[O-])ccc1NNC(=O)Nc1ccc(Cl)c(Cl)c1	i	-83.7	i	i	i	i
CCc1ccc(/C=C2/SC(=S)NC2=O)cc1	i	nt	nt	nt	nt	nt
CCc1ccc(-c2cc(C(=O)Nc3ccc(S(=O)(=O)NC(C)=O)cc3)c3ccccc3n2)cc1	i	-93	i	i	i	i
C/C(=N\NC(=O)c1ccc(O)cc1)c1ccc(NC(=O)Cc2ccccc2)cc1	i	i	i	i	i	8.9µM
CN(C(=O)CSc1nnc(-c2ccccc2F)o1)c1ccccc1	i	i	i	i	i	11.2µM
Cc1nn(-c2ccccc2)c(N2CCCC2)c1/C=N/n1cnc2scc(-c3ccccc3)c2c1=O	i	-61.1	i	i	i	i
Cc1ccc(S(=O)(=O)N2[C@@H](c3ccc(F)cc3)C(C(=O)O)=CC[C@H]2c2cccc(C)c2)cc1	i	?	i	i	i	i
OC1(C#CCCN2CCCCC2)c2ccccc2-c2ccccc21	i	i	i	i	i	i
CCOc1ccc(-c2nc(CSc3nnc(N)s3)cs2)cc1	i	i	i	i	i	4µM
CCC(C)[C@H](NC(=O)C1CCN(C(=O)[C@H](Cc2ccccc2)NS(=O)(=O)c2ccc(C)cc2)CC1)C(=O)O (stereo partly drawn)	i	i	i	i	i	i
SMILES	RGS4 inhibitor	DRD3 antagonist	D3 ag	B2AR arrestin	PTHR1 agonist	BRCA1 expr act
CCc1ccc(NC(=O)c2ccc3ncsc3c2)cc1	nt	nt	nt	i	nt	nt
CCOc1cc(/C=C2\SC(=O)N(CC(=O)Nc3ccccc3F)C2=O)cc([N+](=O)[O-])c1O	?	i	i	i	i	i
O=C(NC1CC1)c1cccc2c1C(=O)c1ccc(N3CCC(N4CCCCC4)CC3)cc1S2(=O)=O	nt	i	i	nt	i	i
O=C(NC(c1ccc(F)cc1)c1ccc2ccccc2n1)C1CCN(CCOc2ccc(Cl)cc2)CC1 (stereo not drawn)	nt	-118	i	nt	i	i
O=c1c(Cl)c(Cl)cnn1Cc1nnc(-c2ccc(Cl)cc2)o1	i	-87.2	i	i	i	i
COc1ccccc1-c1cnc(C(O)c2ccc(CN3CCCC3)cc2)[nH]1 (stereo not drawn)	nt	i	i	nt	i	i
c1ccc(SCc2nc(-c3ccccn3)no2)cc1	i	i	i	i	i	7.1µM
CC(C)Oc1cccc(C(=O)NC(=S)Nc2ccccc2)c1	i	i	i	i	i	13µM
CC1(C)NC(=O)N(CC(O)CN(c2ccccc2)S(=O)(=O)c2ccc([N+](=O)[O-])cc2)C1=O (stereo not drawn)	i	i	i	i	i	i
CCOCCCNC(=O)c1ccc(N2CCOCC2)c(NS(=O)(=O)c2ccc(OC)cc2)c1	i	i	i	i	i	i
Cc1[nH]n(-c2ccccc2)c(=O)c1/C=N/O	i	i	i	i	i	i
CC(=O)N1CCc2cc(Br)cc(S(=O)(=O)NCCCN3CCCC(C)C3)c21 (stereo not drawn)	i	-59.5	i	i	i	i
Cc1ccccc1NC(=O)c1ccc(NC(=O)C2CC(=O)OC23CCCCC3)cc1 (stereo not drawn)	i	i	i	i	i	i
